Reference: PubChem BioAssay AID449762 (Southern Research Specialized Biocontainment Screening …, 2010)
Where “and” joins values, the source holds several entries; their conditions need not be identical. Equal values may be shown once. In all, about 330,000 compounds went through this assay and about 1,900 (0.58%) were called active. About 4% were inconclusive and are not listed. Not all results are given here. Results with a measured potency or affinity are listed apart. A number with no mark means an inactive call. Rule as the data show it: inconclusive = inhibition above about 70% without an active follow-up result; inactive = below that.

Assay: M. tuberculosis growth inhibition, HTS (AID 449762);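 also: bacterial growth assessed after seven days of incubation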
Details: M. tuberculosis H37Rv growth inhibition, 7H9 media; at 25 µM; active compounds read high

| SMILES | inhibition |
| --- | --- |
| Cc1ccc(/C=N/NC(=O)Cc2ccc(Cl)cc2)c(O)c1 | -1.94% |
| O=C(COc1ccccc1F)Nc1ccc(S(=O)(=O)Nc2nccs2)cc1 | 3.76% |
| O=C(C1=C[C@@H](c2ccc(C(F)(F)F)cc2)C[C@@H](OCc2ccc(CO)cc2)O1)N1CCN(Cc2ccccc2)CC1 | 5.34% |
| O=C(Nc1cc(C(F)(F)F)ccc1-n1cncn1)c1ccc(Br)cc1 | -2.45% |
| Cc1ccc(C(=O)Nc2cc(C(F)(F)F)ccc2-n2cncn2)o1 | -8.09% |
| Cc1c(C(=O)O)oc2ccc(S(=O)(=O)NCCC3=CCCCC3)cc12 | -7.6% |
| CC(=O)N1CCCc2cc(S(=O)(=O)NC(C(=O)NCc3ccc(C)cc3)C(C)C)ccc21 (stereo not given) | 9.01% |
| Cc1ccc(C(=O)Cn2cncn2)cc1 | 9.3% |
| CCCCn1c(O)c(/C=C2\C=Nc3ccccc32)c(=O)[nH]c1=O | 12.7% |
| Cn1c(O)c(/C=C2/C=CC=N2)c(=O)[nH]c1=O | 17.3% |
| Cc1ccccc1C(=O)N1CCC(C(=O)Nc2nccs2)CC1 | -0.78% |
| CC(=O)N1CCN(C(=O)CN2C(=O)NC(C)(c3ccc4ccccc4c3)C2=O)CC1 (stereo not given) | 6.21% |
| Cc1ccc(CNCC(=O)Nc2ccc(C)cc2Br)cc1 | 2.37% |
| Cc1ccc(NC(=S)Nc2cccc3cnccc23)cc1 | 1.12% |
| S=C(Nc1cccc(Cl)c1)Nc1cccc2cnccc12 | 10% |
| CCOC(=O)c1cc(C)sc1NC(=O)CN1CCN(C(=O)c2ccco2)CC1 | 17% |
| COC(=O)c1cc(C)sc1NC(=O)CN1CCN(C(=O)c2ccco2)CC1 | -5.56% |
| CCCn1nc(C(=O)NNC(=O)c2cc(S(=O)(=O)NC)ccc2Br)c2ccccc2c1=O | -2.51% |
| COC(=O)c1ccc([C@H]2CC(=O)O2)cc1 | -4.85% |
| O=C(N/N=C/c1ccccn1)c1ccc(NC(=O)c2ccc(F)cc2)cc1 | 2.56% |

| SMILES | inhibition |
| --- | --- |
| COc1ccc(/C=N/NC(=O)CSCc2ccc([N+](=O)[O-])cc2)cc1OC | -9.89% |
| O=C(CSCc1ccc([N+](=O)[O-])cc1)N/N=C/c1cccnc1 | 3.16% |
| COc1cc(C(=O)OCC#N)ccc1OCc1c(C)noc1C | 9.39% |
| COc1cc(NCc2ccccc2)c2ncn(C(C)C)c2c1 | 1.58% |
| CCOc1cc(NCc2ccccc2)c2ncn(C(C)C)c2c1 | 67.6% |
| COc1ccccc1CNC(=O)C(CCSC)NS(=O)(=O)c1ccc2c(c1)oc(=O)n2C (stereo not given) | 3.84% |
| O=C(C(=O)N1CC=C(c2ccccc2)CC1)c1c[nH]c2ccccc12 | 5.82% |
| O=S(=O)(NCc1ccco1)c1ccc2ccccc2c1 | 10.5% |
| Cc1ncsc1CCOC(=O)c1cccc([N+](=O)[O-])c1 | 8.02% and -15.9% |
| CC(=O)Nc1ccc(NC(=O)COc2ccc([N+](=O)[O-])cc2)cc1 | -3.36% |
| COC(=O)c1ccc(NC(=O)COc2ccc([N+](=O)[O-])cc2)cc1 | -9.31% |
| Cc1ncsc1CCOC(=O)c1ccccc1 | 4.41% |
| O=C(Nc1ccc(Cl)c(S(=O)(=O)Nc2ccccc2Cl)c1)c1cccs1 | -2.32% |
| CC(C)(C)NCCOCCOc1ccccc1-c1ccccc1 | 5.36% |
| N#Cc1ccccc1S(=O)(=O)N1CCN(C(=O)[C@H](Cc2ccccc2)NC(=O)c2ccco2)CC1 | -9.05% |
| C#CC[N+](C)(C)CCCCCCCCCC | 6.64% |
| CCCCCC[N+](C)(C)CCSSCC[N+](C)(C)CCCCCC | -17.5% |
| CC(C)(C)c1ccc(S(=O)(=O)N2CCN(CC(O)COCC3CCCO3)CC2)cc1 (stereo not given) | 7.79% |
| Cc1cccc(C)c1-n1c(C)cc(/C=N/NC(N)=S)c1C | 51.5% |
| Cc1cc(/C=N/NC(N)=O)c(C)n1-c1ccc(F)cc1 | 1.83% |

| SMILES | inhibition |
| --- | --- |
| Nc1nc(N)c2nc(-c3ccccc3)c(N)nc2n1 | 16.7% |
| NSc1nc(N)c2nc(-c3ccccc3)c(-c3ccccc3)nc2n1 | 7.97% |
| COc1cccc(/C=N/NC(=O)CCCC(=O)Nc2ccc(Br)cc2)c1 | -7.05% |
| CCc1ccc(N2CC(C(=O)OCC(=O)Nc3ccc(C(C)=O)cc3)CC2=O)cc1 (stereo not given) | -5.19% |
| S=C1NC2=C(CCCC2)C2(CCCCC2)N1 | -1.82% |
| CC(C)(C)NC(=O)NC(=O)CSc1ncccn1 | 4.89% |
| C=CCn1c(NCc2ccc3c(c2)OCO3)nc2ccccc21 | 1.97% |
| O=C1OCc2nc3cc4c(cc3c(-c3ccc(F)cc3)c21)OCO4 | 3.09% |
| Cc1cc(NS(=O)(=O)c2ccc(NC(=O)/C=C/c3ccccc3Cl)cc2)no1 | 40.1% |
| COc1ccccc1/C=C/C(=O)Nc1ccc(S(=O)(=O)Nc2cc(C)nc(C)n2)cc1 | 8.18% |
| O=C(O)/C=C\C(=O)Nc1ccc(N2CCN(c3ccc(F)cc3)CC2)cc1 | 14% |
| O=c1oc2ccccc2c(O)c1/C=N/c1ncccn1 | 4.28% |
| Cn1c(O)c(/C=C2\C=Nc3ccccc32)c(=O)n(C)c1=O | 3.29% |
| Cc1cc2cc(CNC(=S)Nc3ccc(OC(F)(F)F)cc3)ccc2n1C | -4.09% |
| O=S(=O)([N-]c1nc2ccccc2nc1-n1cc[n+](Cc2ccccc2)c1)c1ccccc1 | 1.97% |
| CCCC[n+]1ccn(-c2nc3ccccc3nc2[N-]S(=O)(=O)c2ccccc2)c1 | -13.6% |
| O=C(NCCc1ccc(Cl)cc1)C1CCC(CNc2nc(=S)[nH]c3ccccc23)CC1 (stereo not given) | 5.86% |
| O=C1OC(CCl)CN1Cc1c(Cl)cccc1Cl (stereo not given) | -11.9% |
| Cc1nn(Cc2ccccc2Cl)c(C)c1C(=O)NCC(c1cccs1)N1CCOCC1 (stereo not given) | 0.07% |
| COc1ccc(C)cc1NC(=O)CCN1CCN(c2ccccc2)CC1 | 5.54% |
